HepG2 tox: HepG2 cytotoxicity, counter-screen for TGF-b inhibitors; HepG2 CAGA-GFP viability, ATP luminescence, 18 h; Potency, µM (highest dose often 46.1 µM), hits mostly cytotoxic; 410,000 tested, 0.76% active; AID 588856
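HepG2 CAGA-GFP cells (1000/well, DMEM with 1% FBS) received compound, then TGF-beta at 500 pg/mL final, and were incubated 18 hours at 37 degrees C. Viability was read by CellTiter-Glo luminescence. Media-only wells were set as complete cell-killing and DMSO as no toxicity.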
ATXN2 expr inh: ATXN2 expression inhibition | 360,000 tested, 0.72% active | AID 1745845 | Potency, µM (titrated, usually from 57 µM), actives largely listed as inhibitors | HEK-293 ATXN2-luciferase reporter, luminescence, 24 h; further: nearly all actives have a fitted effect of over 55% in size
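qHTS (up to 57 uM final) was run with 24 h compound exposure of reporter cells at 37 °C. Each well was multiplexed: SteadyGlo luminescence measured ATXN2-luciferase expression after a fluorogenic Gly-Phe-AFC viability readout (25 uM final).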
TGFb SMAD3 inh: blocks TGF-b signaling. 410,000 tested, 1.2% active. Potency, µM (series often up to 46.1 µM), usual class: inhibitors. AID 588855. HepG2 CAGA-GFP TGF-b/SMAD3 reporter, GFP fluorescence, 18 h; TGF-beta stimulated, 500 pg/mL final; further: nearly all actives have a fitted effect of over 65% in size
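HEPG2 CAGA-GFP reporter cells (1000/well, DMEM with 1% FBS) received compounds, then recombinant TGF-beta at 500 pg/mL final for 18 hours at 37 degrees C. Per-cell GFP summed per well was normalised to unstimulated and stimulated DMSO controls before curve fitting.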
ATXN viability: cell viability loss in ATXN counter-screen. S2 cells (HEK-293 line with an ATXN2-luciferase reporter) viability, CellTiter-Fluor protease fluorescence, 24 h. Potency, µM (series often up to 56.7 µM), hits mostly cytotoxic. 400,000 tested, 0.49% active. AID 651635; further: nearly all actives have a fitted effect of over 40% in size
TDP1 cell noCPT: qHTS for Inhibitors of human tyrosyl-DNA phosphodiesterase 1 (TDP1): qHTS in cells in absence of CPT | DT40 Tdp1-/- hTDP1 cells, no CPT, ATP luminescence, 48 h | Potency, µM (titrated, usually from 46.2 µM), hits mostly inhibitors | 420,000 tested, 15% active; further: nearly all actives have a fitted effect of over 55% in size
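Luminescent ATP content (CellTiter-Glo) served as the growth readout. Knockout chicken DT40 cells expressing human TDP1 were exposed to compounds without camptothecin for a minimum 48 hr at 37 °C.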
TDP1 cell CPT: growth inhibition of DT40 Tdp1-/-;hTDP1 cells with camptothecin (screen for TDP1 inhibitors); chicken DT40 Tdp1-/-;hTDP1 cells + 20 nM CPT, ATP luminescence, 48 h; Potency, µM (doses to about 46.2 µM), usual class: inhibitors; 420,000 tested, 12% active; further: nearly all actives have a fitted effect of over 55% in size
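Cell growth measured by CellTiter-Glo luminescence after a minimum 48 h, 37 C compound exposure with 20 nM CPT in Tdp1-knockout DT40 cells stably expressing hTDP1, seeded 400/well; qHTS titration format.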
Numbers stand for hits; n = inactive; u = inconclusive; x = no result shown; [ ] = remark or other dose. Only some compounds are listed: those with a hit (about 17% of all), similar ones and a draw of the others. The call rests on the fitted dose curve; in most records, active means well fitted curve in the direction sought with a large enough effect; inconclusive means small, poorly fitted or top-dose-only effect, or another doubt; inactive means no such curve, though single readings can be large; an effect the other way counts as inactive or inconclusive.

SMILES	HepG2 tox	ATXN2 expr inh	TGFb SMAD3 inh	ATXN viability	TDP1 cell noCPT	TDP1 cell CPT
COc1ccc(-c2cc(C(=O)Nc3nc4c(C)cccc4s3)c3ccccc3n2)cc1OC	n	n	n	n	20.6µM	16.4µM
O=C(Cc1ccccc1)N/N=C/c1ccccn1	n	n	n	n	n	n
Cc1cc(C)cc(C(=O)NCCCN2CCOCC2)c1	n	n	n	u	n	n
COc1ccc(-c2ccc(CN3C(C(C)C)C(=O)N(Cc4cn(CCC5OCCCO5)nn4)CCS3(=O)=O)cc2)cn1 (centres undefined)	n	n	n	n	20.6µM	14.6µM
OC1CCCN(c2c3c(nc4cc(-c5cccc(Cl)c5)nn24)CCC3)C1 (centres undefined)	n	n	u	n	u	18.4µM
CC(C)c1ccc(NC(=O)c2ccc3c(c2)CCN3S(C)(=O)=O)cc1	n	n	n	n	8.2µM	21µM
CC(C)(C)c1ccc(S(=O)(=O)N2CCC(c3ccncc3)CC2)cc1	n	u	2.82µM	u	8.2µM	13µM
COC(=O)c1c(-c2ccccc2)oc2c1C(OCCO)CCC2 (centres undefined)	x	n	x	n	u	n
O=c1[nH]c(C2CCN(S(=O)(=O)c3ccccc3F)CC2)nc2c1nnn2Cc1ccc2c(c1)OCCO2	n	x	n	u	n	u
COc1cccc(NC(=O)CN2C(=O)CSc3nc(C)cc(C)c32)c1	n	n	n	n	n	n
O=[N+]([O-])c1ccc(Sc2ncccn2)c([N+](=O)[O-])c1	20µM	u	u	u	0.92µM	0.82µM
O=C(C1CC(=O)N(C2CCCCC2)C1)N1CCN(c2cccc(C(F)(F)F)c2)CC1 (centres undefined)	n	n	n	u	u	16µM
CCCCNC(=O)c1ccc2c(c1)NC(=O)C(CS(=O)(=O)Cc1cccc(C)c1)N2 (centres undefined)	n	x	u	x	u	n
CCOc1cc(S(=O)(=O)Nc2cc(C)cc(C)c2)ccc1Cl	n	u	22µM	u	16µM	16µM
O=C(/C=C/[C@H]1O[C@@H](n2ccc(=O)[nH]c2=O)[C@H](O)[C@@H]1O)NCc1cccnc1	n	n	n	n	n	n
COc1ccc(-c2nc(CN3CCN(Cc4ccccc4)CC3)c(C)o2)cc1	n	n	u	n	n	n
CCCNC(=O)c1ccccc1NC(=O)c1ccccc1N(C)S(C)(=O)=O	n	n	n	n	n	n
Cc1cccc(NC(=O)CCS(=O)(=O)c2ccc3c(c2)n(C)c(=O)c(=O)n3C)c1C	n	x	n	x	n	n
Cc1csc2ncnc(N3CCN(C(=S)Nc4ccc(F)cc4F)CC3)c12	n	u	n	u	15µM	u
COc1cccc(CNCCc2c[nH]c3ccccc23)c1OCc1ccc(F)cc1	12.6µM	20µM	u	u	14.6µM	18.4µM
CC(OC(=O)c1cccc(S(=O)(=O)Nc2cccc(C(F)(F)F)c2)c1)C(=O)Nc1ccc2c(c1)OCCO2 (centres undefined)	n	n	u	n	16µM	n
NC(=O)c1ccc(NC(=O)COC(=O)CCc2ccc(S(=O)(=O)N3CCCCC3)cc2)cc1	n	x	n	n	n	n
Cc1ccc(S(=O)(=O)N2CCC(C(=O)NNC(=O)c3ccccc3O)CC2)cc1	n	u	n	n	15µM	u
COc1ccc2cc3c(N)nn(C(=O)c4ccc(F)cc4)c3nc2c1	n	x	n	n	10µM	u
COc1ccc(NCc2nc3ccccc3n2CCOc2ccccc2)cc1	n	n	n	n	u	u
SMILES	HepG2 tox	ATXN2 expr inh	TGFb SMAD3 inh	ATXN viability	TDP1 cell noCPT	TDP1 cell CPT
CN(C)CCNC(=O)c1cccc(-c2cnc3c(NC=O)cc(/C=C/c4ccccc4)cn23)c1	n	u	u	n	5.2µM	3.7µM
O=C(NC1CCCC1)c1ccc2c(=O)n(Cc3ccccc3)c(SCc3ccc([N+](=O)[O-])cc3)nc2c1	n	x	n	x	n	u
Cc1nc(NC(=O)c2ccccc2)sc1C	16µM	x	n	n	u	n
COc1ccc(C(=O)N2CCC[C@@]3(CCN(Cc4ccc(C#N)cc4)C3)C2)cc1	x	x	x	x	u	n
C=C(C)COc1ccc(-c2n[nH]c(C)c2Oc2ccccc2OC)c(O)c1	n	u	u	u	u	15µM
Cc1cc(-c2ccc(CC(=O)Nc3ccc(-c4cccnc4)cc3)cc2)ccn1	x	n	x	x	x	x
CCOC(=O)c1ccc(NC(=S)N(CCN(C)C)Cc2cccs2)cc1	n	n	n	n	u	16.4µM
COc1cccc(C(=O)COC(=O)CCC(=O)NC2CCCCC2)c1	n	x	u	n	u	n
O=S(=O)(c1cccc(C(F)(F)F)c1)N1CCC(c2cc(-c3cccc4ccccc34)n[nH]2)CC1	n	n	n	n	u	21µM
CN(Cc1ccccc1)C(=O)c1ccc(NC(=O)Cc2cccc(NC(=O)C3CCCN(C(=O)CCc4ccccc4)C3)c2)cc1 (centres undefined)	n	n	u	n	u	u
Cc1cc(O)c(Sc2ncn[nH]2)cc1NS(=O)(=O)c1ccc(Cl)cc1	n	n	n	n	n	n
N#CCC(=O)Nc1ccc(C(=O)OCC(=O)Nc2ccccc2-c2ccccc2)cc1	n	n[11.3 µM]	n	n	n	n
Cc1ccc(NC(=O)CCl)c(C)c1	n	u	n	u	25.9µM	u
c1ccc2c(c1)CCN(Cc1nnnn1Cc1ccc3c(c1)OCO3)C2	n	n	n	n	n	n
Cc1cc(Br)ccc1NC(=O)CN(C)C(=O)C1CCN(C(=O)c2ccc(Cl)cc2)CC1	n	n	n	n	u	u
CCc1ccc(Nc2nc(C)cc(C)c2C(N)=O)cc1	n	n	n	n	6.5µM	u
Cc1ccccc1C(=O)N(C)[C@H]1C[C@H]2c3[nH]c4ccccc4c3CCN2C(=O)[C@H]1[C@H](C)O	n	n	n	n	21µM	u
Cc1ccc(NC(=O)C2CCCN2S(=O)(=O)c2ccc3c(c2)n(C)c(=O)c(=O)n3C)cc1C (centres undefined)	n	n	n	n	n	n
COc1cc(-c2noc(-c3ccc(N(C)C)c([N+](=O)[O-])c3)n2)cc(OC)c1OC	n	n	n	n	26µM	21µM
CCN(CC)C(=O)c1ccc(Oc2ccc([N+](=O)[O-])cc2Cl)cc1	n	n	n	n	16µM	u

Bioassay records deposited in PubChem by National Center for Advancing Translational Sciences (NCATS).
